{"source": "paper PMC4336329", "about": "(PLoS ONE, 2015)", "note": "Screen size: about 310,000 compounds; about 14,000 (4.5%) showed an effect of 50% or more. Effects have a minus sign here. The list comes from a sample in which strong results are over-represented; it also holds similar structures and randomly drawn compounds.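 Note: peak tail current of the secondary pulse compared with the same well before compound.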", "data": [{"target": "human ether-à-go-go-related gene (hERG) potassium channel (human, UniProt Q12809)", "sequence (Q12809 whole entry, looked up)": "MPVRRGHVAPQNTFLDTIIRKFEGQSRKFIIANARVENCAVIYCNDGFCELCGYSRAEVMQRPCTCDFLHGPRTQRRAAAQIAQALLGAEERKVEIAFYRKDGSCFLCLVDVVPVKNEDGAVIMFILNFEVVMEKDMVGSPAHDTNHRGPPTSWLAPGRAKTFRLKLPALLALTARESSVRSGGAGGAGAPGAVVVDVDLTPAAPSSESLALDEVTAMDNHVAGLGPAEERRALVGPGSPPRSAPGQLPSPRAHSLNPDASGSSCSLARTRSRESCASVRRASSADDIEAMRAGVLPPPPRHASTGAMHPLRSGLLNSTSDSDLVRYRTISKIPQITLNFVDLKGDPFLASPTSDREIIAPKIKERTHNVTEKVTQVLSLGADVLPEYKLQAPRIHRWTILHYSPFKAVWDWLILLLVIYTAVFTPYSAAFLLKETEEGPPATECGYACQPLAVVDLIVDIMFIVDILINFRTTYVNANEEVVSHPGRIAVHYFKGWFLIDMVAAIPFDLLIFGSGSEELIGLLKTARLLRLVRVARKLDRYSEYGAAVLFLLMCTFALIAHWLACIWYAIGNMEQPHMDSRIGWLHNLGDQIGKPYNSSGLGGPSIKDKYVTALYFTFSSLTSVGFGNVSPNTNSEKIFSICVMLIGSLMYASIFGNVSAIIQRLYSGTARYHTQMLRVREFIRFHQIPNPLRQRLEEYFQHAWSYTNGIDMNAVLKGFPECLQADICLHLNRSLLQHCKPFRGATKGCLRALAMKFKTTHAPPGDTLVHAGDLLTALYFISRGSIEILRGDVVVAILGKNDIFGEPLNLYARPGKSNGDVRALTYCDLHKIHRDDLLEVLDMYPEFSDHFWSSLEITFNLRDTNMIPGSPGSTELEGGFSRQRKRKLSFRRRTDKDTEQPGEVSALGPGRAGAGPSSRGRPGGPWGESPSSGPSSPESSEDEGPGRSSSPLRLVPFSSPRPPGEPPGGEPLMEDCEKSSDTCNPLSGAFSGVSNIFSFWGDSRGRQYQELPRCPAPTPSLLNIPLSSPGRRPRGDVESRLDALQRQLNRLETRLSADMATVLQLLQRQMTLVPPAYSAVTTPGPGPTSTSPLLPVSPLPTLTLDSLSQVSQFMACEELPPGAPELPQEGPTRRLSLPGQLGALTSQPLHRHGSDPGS", "experiment": "primary screen, population patch clamp on CHO cells stably expressing hERG; higher = less effect of the substance", "units": {"hERG current change (%, negative = inhibition) at 10uM": "%"}, "values": [{"smiles": "Cc1ccc(OC(=O)c2cncc(Br)c2)c(C)c1", "hERG current change (%, negative = inhibition) at 10uM": 16}, {"smiles": "O=C(CC1C(=O)NCCN1Cc1cccc(C(F)(F)F)c1)NCCc1cnccn1", "note": "(centres unmarked)", "hERG current change (%, negative = inhibition) at 10uM": 7.22}, {"smiles": "O=C(c1ccc(F)cc1)N1CCCC(N2CCN(Cc3ccc4c(c3)OCO4)CC2)C1", "note": "(centres unmarked)", "hERG current change (%, negative = inhibition) at 10uM": -22.2}, {"smiles": "CCOC(=O)C1CCN(CCC(=O)Nc2cccc(Cl)c2C)CC1", "hERG current change (%, negative = inhibition) at 10uM": -5.48}, {"smiles": "COc1ccc(C(=O)N2CCN(Cc3ccc4c(c3)OCO4)CC2)cc1[N+](=O)[O-]", "hERG current change (%, negative = inhibition) at 10uM": -44.6}, {"smiles": "O=C(Nc1cccc(F)c1)c1cccc2c1C(=O)N(C1CCCCC1)C2", "hERG current change (%, negative = inhibition) at 10uM": 12.2}, {"smiles": "CCCNC(=O)COC(=O)c1ccccc1OCc1ccc(Cl)cc1", "hERG current change (%, negative = inhibition) at 10uM": -0.354}, {"smiles": "OCC1CCCN(C(=S)NCCc2ccccc2)C1", "note": "(centres unmarked)", "hERG current change (%, negative = inhibition) at 10uM": 0.885}, {"smiles": "Cc1nnc2ccc(-c3cccc(NC(=O)Cc4cccs4)c3)nn12", "hERG current change (%, negative = inhibition) at 10uM": -25.9}, {"smiles": "Cc1cccc(-c2nc3ccccc3c3nncn23)c1", "hERG current change (%, negative = inhibition) at 10uM": -12.1}, {"smiles": "O=[N+]([O-])c1ccc(N2CCN(Cc3ccncc3)CC2)cc1", "hERG current change (%, negative = inhibition) at 10uM": -64.8}, {"smiles": "C=CCNC(=O)C12CC3(C)CC(C)(CC(C)(C3)C1)C2", "hERG current change (%, negative = inhibition) at 10uM": -11.8}, {"smiles": "O=C(CCn1c(=O)c2ccccc2n(Cc2cc(=O)n3ccccc3n2)c1=O)NCc1ccco1", "hERG current change (%, negative = inhibition) at 10uM": -4.21}, {"smiles": "COc1ccc2c(c1)c(=O)c(C(=O)c1ccc(F)cc1)cn2CC(=O)Nc1ccc(F)cc1", "hERG current change (%, negative = inhibition) at 10uM": -5.61}, {"smiles": "Cc1nc2ccccc2n1C1CCN(C(=O)Nc2ccccc2)CC1", "hERG current change (%, negative = inhibition) at 10uM": -60.5}, {"smiles": "Cl.Oc1ccc(Nc2nc(N3CCCC3)c3ccccc3n2)cc1", "hERG current change (%, negative = inhibition) at 10uM": -70.2}, {"smiles": "O=c1c2ccccc2nc(-c2ccco2)n1/N=C/c1ccco1", "hERG current change (%, negative = inhibition) at 10uM": 13.1}, {"smiles": "CC1CCCC(NCC(O)COC(c2ccc(F)cc2)c2ccc(F)cc2)C1C", "note": "(centres unmarked)", "hERG current change (%, negative = inhibition) at 10uM": -71.6}, {"smiles": "CCN(CC(=O)NCc1ccc(F)cc1)CC(O)COCc1cccc(OC)c1", "note": "(centres unmarked)", "hERG current change (%, negative = inhibition) at 10uM": -60.6}, {"smiles": "CC(C)(C)n1nc2c(c1NC(=O)c1ccccc1F)CS(=O)C2", "note": "(centres unmarked)", "hERG current change (%, negative = inhibition) at 10uM": 15.6}, {"smiles": "CC(=O)N1c2c(cc(Br)cc2S(=O)(=O)NCc2ccc(C)cc2)CC1C", "note": "(centres unmarked)", "hERG current change (%, negative = inhibition) at 10uM": -59.5}, {"smiles": "CN1CCN(C2CCCCC2NS(=O)(=O)c2ccccc2)CC1", "note": "(centres unmarked)", "hERG current change (%, negative = inhibition) at 10uM": 9.24}, {"smiles": "CCC(C)(C)n1nnnc1C(c1cc2ccc(OC)cc2[nH]c1=O)N1CCc2ccccc2C1", "note": "(centres unmarked)", "hERG current change (%, negative = inhibition) at 10uM": -27.9}, {"smiles": "COC(CNC(=O)CC1C(=O)N(Cc2ccccc2)C(C)c2nc3ccccc3n21)OC", "note": "(centres unmarked)", "hERG current change (%, negative = inhibition) at 10uM": 9.2}, {"smiles": "CN1CCN(Cc2ccccc2Sc2ccccc2)CC1.O=C(O)/C=C\\C(=O)O", "hERG current change (%, negative = inhibition) at 10uM": -82}, {"smiles": "CN(C(=O)CSc1nnc(-c2ccco2)n1Cc1ccccc1)C1CCS(=O)(=O)C1", "note": "(centres unmarked)", "hERG current change (%, negative = inhibition) at 10uM": -6.24}, {"smiles": "O=C(COc1ncnc2cc([N+](=O)[O-])ccc12)NC1CCCCC1", "hERG current change (%, negative = inhibition) at 10uM": -2.76}, {"smiles": "CCOC(=O)N1CCN(Cc2ccccn2)CC1.O=C(O)C(=O)O", "hERG current change (%, negative = inhibition) at 10uM": 0.59}, {"smiles": "CSCC(C)N1CCC(CO)(CCCc2ccccc2)CC1", "note": "(centres unmarked)", "hERG current change (%, negative = inhibition) at 10uM": -55.7}, {"smiles": "CC1CCN(CCC(=O)N/N=C/c2ccc([N+](=O)[O-])cc2)CC1", "hERG current change (%, negative = inhibition) at 10uM": -70}, {"smiles": "O=C(COC(=O)Cc1ccccc1)Nc1ccc(SC(F)F)cc1", "hERG current change (%, negative = inhibition) at 10uM": 5.27}, {"smiles": "O=C(C(Cc1ccccc1)n1cccc1)N1CCCCCC1", "note": "(centres unmarked)", "hERG current change (%, negative = inhibition) at 10uM": 12.1}, {"smiles": "Cc1ccc2nc(-c3cccnc3)oc2c1", "hERG current change (%, negative = inhibition) at 10uM": 5.22}, {"smiles": "COc1ccccc1CN(C(=O)CNC(=O)c1ccco1)C(C(=O)NCC1CCCO1)c1ccccc1", "note": "(centres unmarked)", "hERG current change (%, negative = inhibition) at 10uM": 10}, {"smiles": "CCn1nc(NS(=O)(=O)c2ccccc2)c2cc3cccc(C)c3nc21", "hERG current change (%, negative = inhibition) at 10uM": 6.7}, {"smiles": "CC1CCCN(C(=O)COC(=O)CNC(=O)c2ccc(Br)cc2)C1", "note": "(centres unmarked)", "hERG current change (%, negative = inhibition) at 10uM": -8.3}, {"smiles": "CC(Sc1nnc(Cc2cccs2)n1C1CCCCC1)C(=O)NCc1ccco1", "note": "(centres unmarked)", "hERG current change (%, negative = inhibition) at 10uM": -5.59}, {"smiles": "Cc1ccc(COCCN2CCN(S(=O)(=O)c3ccccc3)CCC2=O)cc1", "hERG current change (%, negative = inhibition) at 10uM": -0.87}, {"smiles": "CCOc1ccc(NC(=O)CN(C)S(=O)(=O)c2ccc3c(c2)CCC(=O)N3)cc1", "hERG current change (%, negative = inhibition) at 10uM": -41.3}, {"smiles": "Cc1c(CCC(=O)O)c(=O)oc2cc(OCc3ccccc3F)ccc12", "hERG current change (%, negative = inhibition) at 10uM": 27.4}, {"smiles": "COc1ccc(NC(=S)NCc2cccnc2)cc1OC", "hERG current change (%, negative = inhibition) at 10uM": 5.8}, {"smiles": "CSc1ccccc1NC(=O)COc1ccc(Cl)cc1", "hERG current change (%, negative = inhibition) at 10uM": -17.5}, {"smiles": "COc1ccc(CNCCc2cccc(F)c2)c2ccccc12.O=C(O)C(=O)O", "hERG current change (%, negative = inhibition) at 10uM": -74}, {"smiles": "COC(=O)c1ccc(OCC(O)CN2CCOCC2)cc1", "note": "(centres unmarked)", "hERG current change (%, negative = inhibition) at 10uM": 15}]}]}
